In all, about 25,000 sequences were measured (“ln(normalized median fluorescence intensity)”: median about 9.7, highest 2% from about 11 on). Only a selection was taken, and the highest values are over-represented in it overall.
Each sequence was assayed on PfAP2-HC AP2 domain (GST-tagged) (assay: gcPBM binding intensity (ln(normalized median fluorescence intensity)); higher = stronger DNA binding).
How it was run: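 DNA-binding domains from P. falciparum, fused to GST and produced in E. coli, were put on an Agilent 4 × 180k double-stranded probe array for 1 h in 1× PBS holding 1% milk, 0.2 mg/ml BSA, 0.5% salmon testes DNA and 0.03% Triton X-100. Probes were primer-extended, 36 bp long and drawn from intergenic genomic regions, with negative controls included. After Alexa488 anti-GST antibody detection and a 488 nm scan, binding intensity was set as the highest Masliner-normalised natural-log median intensity across replicate spots of either probe orientation.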

In order of rising “gcPBM binding intensity (ln)” value:
1. ATATTTTTTTATAAATGTACAAAAATAATATTGCAT [XGTACX_site7399]  9.48
2. TTTATTTATTTATTCTTATTTTTTTTTTTTTTTACT [CACACA_negctrl_site257]  9.49
3. TTATAACTTTTCACAAGTACATATATATATGTATAA [XGTACX_site2306]  9.53
4. TATACACATATATAAACACACAAAAAAAAAAAAAAA [CACACA_site7041]  9.57
5. TTTTTTTGCATTTCATGTACATATATTGAGCTTAAA [XGTACX_site8485]  9.6
6. TAATAAACTTAAAAATGTACATATATTTATTATTAC [XGTACX_site4321]  9.61
7. AAGTTAGTATTCTGCTGTACTTCTATATATAAGTGT [XGTACX_site7678]  9.61
8. AAAATACACAACATATATATATATATATATATATAT [XGTACX_negctrl_site21]  9.62
9. TATAAATTAAAATCAGTGCATATTTTGAAAAACCTC  9.66
10. TCCAAATGTTTGCGTTGTACTCTTTTTTTAAAACTA [XGTACX_site5148]  9.73
11. ATATATTGATATATGTGTACATAGCTTATTTCATTT [XGTACX_site1800]  9.74
12. TACAAAAGCTATAACATTCACCACATTATAAAAATA [CACACA_negctrl_site1112]  9.78
13. ATATAAATATGTTCTGCACACAAATAAGTGTTTGAA [CACACA_site9291]  9.79
14. GCACTAAAAAAATAAACACACAGATTTATATAATAT [CACACA_site1381]  9.79
15. AATACATAATAACATGTACACACATTCTTCTATAAA [CACACA_site9344]  9.82
16. TATATACACATATATAAACACACAAAAAAAAAAAAA [CACACA_site8626]  9.82
17. TAAAAACCAAAGAAAAGTACAAATTTAAATGAGAAA [XGTACX_site7450]  9.83
18. TTCTAATATATGCATACACACAAATGTGAATATACA [CACACA_site2142]  9.83
19. AGTAAGAGGCATTAAGCATGCATATTATTATAAGCA [TGCATGCA_site237]  9.85
20. GTAAAATTAAAAATAACACACAAAAAAAAAAAAAAA [CACACA_site800]  9.85
21. AAGAATGTTAATAGTACACACAATTATTATATAAAT [CACACA_site3739]  9.93
22. CTATGAACACACACATGTACATATATTAACTCGCTA [XGTACX_site8805]  9.98
23. AAATATGTCAAATATACACACATAATAAATATAATA [CACACA_site2310]  9.99
24. AAAATATATACACAAACATGCATATAATAAATAAAT [TGCATGCA_site711]  9.99
25. TACAAAATGGGGAACACACACATATATATATATATA [CACACA_site3844]  9.99
26. ATATATATTATCATTGTGCACTTATTTATATACCTT  10
27. AAAAAAAAAAAAAACATACACACAAATATATACATA [CACACA_site4010]  10
28. ACAAAAAAAAAAAAAATACACACACATAAAAAAAAA [TGCATGCA_negctrl_site333]  10.2
29. AAAATAAAATAAAATACACACATACATACATACAAA [CACACA_site5366]  10.2
30. AATAAATATATGTACACACACAAATATATACATATC [CACACA_site1903]  10.2
31. AAAAAAAAAAAACATACACACAAATATATACATACA [CACACA_site4011]  10.2
32. AAAATACACCAACACACACACATATATATATATATT [CACACA_site4149]  10.3
33. CATATAAAAATATGCACACACAGGAATACAAACATA [CACACA_site684]  10.3
34. TGTACAAATATGTACACACACACATATATATATATA [CACACA_site584]  10.3
35. CACACGCACGGACACACACACAAAAAAAAAAAGAAA [CACACA_site6378]  10.3
36. AAAAAAAAAATATACACACACACATACACATAAATA [CACACA_site3808]  10.4
37. AAGGCAAACAAACACACACACATATATACATATATA [CACACA_site2122]  10.4
38. AACAGACAAAGACACACACACATACATACATACATA [CACACA_site6351]  10.4
39. CACATACATATATACACACACAAAATAATAAAATAA [CACACA_site2308]  10.4
40. TATAAATATATATATACACACACATACACAAAAAAA [CACACA_site9191]  10.5
41. TAAAGGCAAACAAACACACACACATATATACCTATA [CACACA_site7078]  10.6
42. AACAAACACGGACACACACACACACTAGAATGATTA [CACACA_site5364]  10.7
43. TATTAATACGGACACACACACACACTAGATAAAATA [CACACA_site4295]  10.8
44. GATACAAAATGGGGAACACACACATATATATATATA [CACACA_site9278]  10.8
45. AAAAAAAAAAAATACACACACATAAAAAAAAAAATA [CACACA_site1858]  10.9
46. AAAAAAAAAAAAAATACACACACATAAAAAAAAAAA [CACACA_site8555]  10.9
47. TAAATATATAAATACACACACATACACAAAAAAAAA [CACACA_site5890]  10.9
48. AACAAATACGGACACACACACACACTAGAAAAAAAA [CACACA_site4442]  11
49. TATAACATAAAACACACACACATACATACACAAAAA [CACACA_site1804]  11
50. TAAAGGCAAACAAACACACACACATATATACATATA [CACACA_site2123]  11.1
51. ATATATCTACAAATATGTACACACACACATATATAT [XGTACX_site1075]  11.1
52. TACAAAATGGGGAACACACACATATATAAATAAATA [CACACA_site7751]  11.1
53. AATAAAATAAAATACACACATACATACATACAAATG [CACACA_site2438]  11.2
54. AACATATAAAAATATGCACACACAGGAATACAAACA [CACACA_site8127]  11.2
55. CAAATACACCAACACACACACACAAAAAAAAAAAAA [CACACA_site514]  11.3
56. AAAAAAAAAAAACACACACACACATACAAAATATAT [CACACA_site1448]  11.3
57. CACAGACACGGACACACACACACAAAAAAAAAAAGA [CACACA_site4436]  11.3
